According to the supplement of paper PMC13380429:

Legend:
[1] = system: Vero E6 infected with SARS-CoV-2; test: morphology score (similarity to uninfected cells); higher = more like uninfected cells; details: 24 h
[2] = system: Vero E6 infected with SARS-CoV-2; test: SARS-CoV-2 infection rate relative to infected DMSO; higher = more infection, active = 60 or less; details: 24 h

| SMILES | morphology score [1] | SARS-CoV-2 infection rate [2] |
| --- | --- | --- |
| N#C/C(=C\c1ccc(O)c(O)c1)C(=O)NCc1ccccc1 (10 µM) | 0.214 | 98% (inactive) |
| S=C(S)N1CCCC1 [pyrrolidine-dithiocarbamate] (0.833333 µM) | 0.106 | 98% (inactive) |
| O=[N+]([O-])c1cc(O)c(O)c([N+](=O)[O-])c1 (10 µM) | 0.123 | 101% (inactive) |
| COc1ccc(C(=O)N2CCCC2=O)cc1 [aniracetam] (10 µM) | 0.0647 | 106% (inactive) |
| CC(C)C(=O)OC[C@@]1(N=[N+]=[N-])O[C@@H](n2ccc(N)nc2=O)[C@H](OC(=O)C(C)C)[C@@H]1OC(=O)C(C)C [balapiravir] (10 µM) | 0.0882 | 88% (inactive) |
| CCC(=O)NO (10 µM) | 0.00785 | 112% (inactive) |
| CC(=O)[C@H]1CC[C@H]2[C@@H]3CCC4=CC(=O)CC[C@]4(C)[C@H]3CC[C@]12C [progesterone] (10 µM) | 0.206 | 96% (inactive) |
| COc1ccc(NS(=O)(=O)c2ccc(/N=N/c3ccc(O)c(C(=O)O)c3)cc2)nn1 [salazodine] (10 µM) | 0.0596 | 113% (inactive) |
| CN1CCCC(CN2c3ccccc3Sc3ccccc32)C1 (stereo not given) [mepazine] (10 µM) | 0.538 | 60.5% (inactive) |
| Cc1cn(-c2cc(NC(=O)c3ccc(C)c(Nc4nccc(-c5cccnc5)n4)c3)cc(C(F)(F)F)c2)cn1 [nilotinib] (10 µM) | 0.334 | 96.5% (inactive) |
| CC1=C(/C=C/C(C)=C/C=C/C(C)=C/C=O)C(C)(C)CCC1 [retinaldehyde] (10 µM) | -0.111 | 114% (inactive) |
| c1ccc2cc(C3=NCCN3)ncc2c1 (10 µM) | 0.119 | 102% (inactive) |
| O=C[C@H](O)[C@@H](O)[C@H](O)CO [xylose] (10 µM) | -0.0367 | 108% (inactive) |
| CC[C@@]1(O)C(=O)OCc2c1cc1n(c2=O)Cc2c-1nc1cc(F)c(C)c3c1c2[C@@H](N)CC3 [exatecan-mesylate] (0.833333 µM) | 0.0535 | 110% (inactive) |
| COc1ccc2cc(-c3cc(-c4cc(Cl)cc(Cl)c4)nn3[C@@H](C)c3ccc(C(=O)NCCC(=O)O)cc3)ccc2c1 (10 µM) | 0.164 | 106% (inactive) |
